Experimental data published in PubChem BioAssay (NCATS).
Values joined by “and” are separate entries in the source; they are usually repeats but may differ in a detail not shown here. Equal entries are not always repeated. Records with an inconclusive call do not appear. Entries that show only a call come without a potency. Active and inactive are the calls of the source. Unless noted, calls follow the shape of the dose curve; as a rule, active = well fitted curve in the direction sought with a large enough effect; inconclusive = small, poorly fitted or top-dose-only effect, or another doubt; inactive = no such curve, though single readings can be large; an effect the other way counts as inactive or inconclusive.

Columns and labels:
[1] = Primary qHTS for inhibitors of nuclear receptor binding SET domain protein 2 (NSD2) in an RCH-ACV wild type WT cells (2C) (AID 1645877); settings: RCH-ACV (leukaemia line) NSD2 WT (2C) viability, CellTiter-Glo, 72 h; series mostly up to 44.9 µM; also: nearly all actives have a fitted effect of over 70% in size; also: potency is read from the fitted curve at half-maximal effect
[2] = target: Glutathione peroxidase 1 (Homo sapiens) (UniProt P07203); assay: Primary qHTS Assay for Inhibitors of Recombinant Selenoprotein Glutathione Peroxidase 1 (GPX1) (AID 1845191); settings: recombinant GPX1, GR-coupled NADPH fluorescence, 15 min; series mostly up to 48.8 µM; also: nearly all actives have a fitted effect of over 65% in size
How it was run: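 10 nM GPX1 + cpd, 30 min RT; start w/ 1 mM GSH, 0.5 mM cumene hydroperoxide, 0.5 mM NADPH, 100 nM GR, 0.01% BSA; buffer 50 mM Tris-HCl pH 7.5, 2 mM EDTA, 150 mM NaCl; Fl 340/450, 0 & 15 min.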

[3] = target: Phospholipid hydroperoxide glutathione peroxidase GPX4 (Homo sapiens) (UniProt P36969); assay: Primary qHTS Assay for Inhibitors of Recombinant Selenoprotein Glutathione Peroxidase 4 (GPX4) (AID 1845192); settings: recombinant GPX4, GR-coupled NADPH fluorescence, 15 min; series mostly up to 50 µM; also: nearly all actives have a fitted effect of over 65% in size
How it was run: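 NADPH consumption, followed by fluorescence at 340/450 nm between 0 and 15 min, reports GPX4 activity via coupled glutathione reductase (100 nM). Enzyme 200 nM was pre-exposed to compound 30 min; 0.5 mM cumene hydroperoxide and 1 mM GSH served as substrates.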

[4] = target: Catechol O-methyltransferase (Homo sapiens) (UniProt P21964); assay: Confirmatory Screen for Target Class Profiling of Small Molecule Inhibitors of Methyltransferases (AID 1745852; calls by dose curve); settings: MTase-Glo luminescence, SAH detection, recombinant enzyme; measured here: COMT max response; stronger effect = lower value
[5] = target: Guanidinoacetate N-methyltransferase (Homo sapiens) (UniProt Q14353); assay: as above; settings: MTase-Glo luminescence, SAH detection, recombinant enzyme; activity change, negative = inhibition: at 57.3 µM (top of the series) unless noted
[6] = target: Nicotinamide N-methyltransferase (Homo sapiens) (UniProt P40261); assay: as above; settings: MTase-Glo luminescence, SAH detection, recombinant enzyme; measured here: NNMT max response; stronger effect = lower value
[7] = target: Phenylethanolamine N-methyltransferase (Homo sapiens) (UniProt P11086); assay: as above; settings: MTase-Glo luminescence, SAH detection, recombinant enzyme; measured here: PNMT max response; stronger effect = lower value
[8] = target: Metallo-beta-lactamase type 2 (Klebsiella pneumoniae) (UniProt C7C422); assay: qHTS to identify inhibitors of the New Delhi Metallo-beta-lactamase (NDM): assay validation screen against the NCATS LOPAC Collection (AID 1794843); settings: NDM-1 enzyme, nitrocefin hydrolysis, absorbance 485 nm; series mostly up to 38.4 µM;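 also: nitrocefin turnover by NDM-1 measured as 485 nm absorbance at plateau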
How it was run: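 Enzyme 2 nM final, 50 mM HEPES pH 7.0, 1 uM ZnSO4, 0.01% Tween20; cpds in DMSO, preincub w/ enzyme; + nitrocefin (50 uM stock); A485 at plateau; no-enzyme column as blank.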

[9] = target: Rap guanine nucleotide exchange factor 3 (Homo sapiens) (UniProt O95398); assay: Confirmatory qHTS for antagonist of cAMP-regulated guanine nucleotide exchange factor 3 (EPAC1) (AID 1645880); settings: EPAC1 Rap1B-BODIPY-GDP exchange, fluorescence; series mostly up to 115 µM; also: nearly all actives have a fitted effect of over 55% in size
How it was run: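 Nucleotide exchange uses 100 nM EPAC1, 250 nM RAP1B-BODIPY-GDP and 50 uM GDP, with compounds in a concentration-titration series. After 5 min at room temperature, fluorescence (480 nm ex/540 nm em) is read every 5 min for 30 min. Data are normalized to control ATA and DMSO.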

[10] = target: Rap guanine nucleotide exchange factor 3 (Homo sapiens) (UniProt O95398); assay: Confirmatory qHTS for agonist of cAMP-regulated guanine nucleotide exchange factor 3 (EPAC1) (AID 1645881); settings: EPAC1 Rap1B BODIPY-GDP exchange fluorescence; series mostly up to 154 µM; also: nearly all actives have a fitted effect of over 75% in size; also: potency is read from the fitted curve at half-maximal effect
[11] = target: Rap guanine nucleotide exchange factor 4 (Homo sapiens) (UniProt Q8WZA2); assay: Confirmatory qHTS for agonist of cAMP-regulated guanine nucleotide exchange factor 4 (EPAC2) (AID 1645884); settings: EPAC2 GEF activity, Rap1B-BODIPY-GDP fluorescence; series mostly up to 154 µM;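 also: nucleotide exchange releases bodipy-GDP from Rap1 and this lowers its fluorescence; nearly all actives have a fitted effect of over 65% in size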; also: potency is read from the fitted curve at half-maximal effect
[12] = target: Rap guanine nucleotide exchange factor 4 (Homo sapiens) (UniProt Q8WZA2); assay: Confirmatory qHTS for antagonist of cAMP-regulated guanine nucleotide exchange factor 4 (EPAC2) (AID 1645885); settings: EPAC2 Rap1B-BODIPY-GDP exchange fluorescence, biochemical; series mostly up to 114 µM; also: nearly all actives have a fitted effect of over 25% in size

Chain of Phenylethanolamine N-methyltransferase (Homo sapiens) (P11086 whole entry, looked up): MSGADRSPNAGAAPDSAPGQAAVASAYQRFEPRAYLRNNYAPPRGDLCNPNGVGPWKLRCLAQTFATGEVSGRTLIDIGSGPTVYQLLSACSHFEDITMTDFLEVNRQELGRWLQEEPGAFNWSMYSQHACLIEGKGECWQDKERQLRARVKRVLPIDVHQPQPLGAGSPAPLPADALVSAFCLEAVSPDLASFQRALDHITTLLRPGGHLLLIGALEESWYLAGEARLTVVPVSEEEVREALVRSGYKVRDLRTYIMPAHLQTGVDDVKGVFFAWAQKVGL
Chain of Catechol O-methyltransferase (Homo sapiens) (P21964 whole entry, looked up): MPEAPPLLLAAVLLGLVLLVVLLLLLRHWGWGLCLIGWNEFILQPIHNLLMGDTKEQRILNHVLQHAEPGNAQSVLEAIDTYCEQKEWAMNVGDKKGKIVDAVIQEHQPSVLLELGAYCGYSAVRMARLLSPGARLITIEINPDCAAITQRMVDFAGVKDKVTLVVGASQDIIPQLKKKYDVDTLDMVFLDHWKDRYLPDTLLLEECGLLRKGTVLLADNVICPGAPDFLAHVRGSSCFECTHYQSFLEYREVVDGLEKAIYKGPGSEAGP
Chain of Phospholipid hydroperoxide glutathione peroxidase GPX4 (Homo sapiens) (P36969 whole entry, looked up): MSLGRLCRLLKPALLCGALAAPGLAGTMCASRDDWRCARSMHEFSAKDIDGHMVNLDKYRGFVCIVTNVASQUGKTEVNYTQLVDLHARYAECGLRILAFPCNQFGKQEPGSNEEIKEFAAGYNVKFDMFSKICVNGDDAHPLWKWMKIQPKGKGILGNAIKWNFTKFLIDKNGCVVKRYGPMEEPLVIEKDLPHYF
Chain of Metallo-beta-lactamase type 2 (Klebsiella pneumoniae) (C7C422 whole entry, looked up): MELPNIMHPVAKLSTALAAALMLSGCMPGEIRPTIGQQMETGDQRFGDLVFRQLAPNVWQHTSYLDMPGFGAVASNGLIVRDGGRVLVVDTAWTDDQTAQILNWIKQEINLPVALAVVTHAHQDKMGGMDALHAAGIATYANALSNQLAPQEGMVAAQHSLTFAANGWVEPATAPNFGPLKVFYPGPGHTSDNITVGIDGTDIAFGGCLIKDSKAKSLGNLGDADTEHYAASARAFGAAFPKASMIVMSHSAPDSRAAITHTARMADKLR
Chain of Glutathione peroxidase 1 (Homo sapiens) (P07203 whole entry, looked up): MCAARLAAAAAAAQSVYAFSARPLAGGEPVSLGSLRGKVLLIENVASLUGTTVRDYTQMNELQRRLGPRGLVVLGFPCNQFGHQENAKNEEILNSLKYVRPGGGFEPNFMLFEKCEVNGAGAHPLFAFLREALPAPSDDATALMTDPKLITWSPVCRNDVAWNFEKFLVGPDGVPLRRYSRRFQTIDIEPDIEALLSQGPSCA
Chain of Rap guanine nucleotide exchange factor 4 (Homo sapiens) (Q8WZA2 whole entry, looked up): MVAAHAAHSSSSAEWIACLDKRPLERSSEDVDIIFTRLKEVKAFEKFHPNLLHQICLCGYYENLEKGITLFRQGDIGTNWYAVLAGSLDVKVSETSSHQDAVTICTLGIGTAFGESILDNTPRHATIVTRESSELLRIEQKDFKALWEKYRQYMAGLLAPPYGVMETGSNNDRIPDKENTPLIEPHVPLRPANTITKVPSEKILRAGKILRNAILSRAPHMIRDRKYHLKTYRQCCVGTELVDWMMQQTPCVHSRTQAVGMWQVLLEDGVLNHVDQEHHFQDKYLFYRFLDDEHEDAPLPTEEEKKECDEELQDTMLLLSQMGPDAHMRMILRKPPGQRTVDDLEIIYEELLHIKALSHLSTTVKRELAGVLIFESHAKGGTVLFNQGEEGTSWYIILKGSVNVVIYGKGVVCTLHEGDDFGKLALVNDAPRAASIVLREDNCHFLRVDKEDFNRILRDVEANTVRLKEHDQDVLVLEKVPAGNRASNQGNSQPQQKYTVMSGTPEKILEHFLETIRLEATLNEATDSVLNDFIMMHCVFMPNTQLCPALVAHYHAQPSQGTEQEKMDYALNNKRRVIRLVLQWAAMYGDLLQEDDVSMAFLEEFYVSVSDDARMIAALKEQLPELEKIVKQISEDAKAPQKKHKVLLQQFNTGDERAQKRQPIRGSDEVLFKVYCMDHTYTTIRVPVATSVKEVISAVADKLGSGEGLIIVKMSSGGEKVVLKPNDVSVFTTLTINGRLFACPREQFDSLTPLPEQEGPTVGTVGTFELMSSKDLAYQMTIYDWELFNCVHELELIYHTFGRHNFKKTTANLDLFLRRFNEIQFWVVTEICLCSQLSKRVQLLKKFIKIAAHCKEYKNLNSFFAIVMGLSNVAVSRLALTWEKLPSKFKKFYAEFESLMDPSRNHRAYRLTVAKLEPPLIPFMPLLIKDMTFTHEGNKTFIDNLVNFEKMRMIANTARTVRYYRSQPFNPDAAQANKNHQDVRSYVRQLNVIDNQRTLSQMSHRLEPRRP
Chain of Rap guanine nucleotide exchange factor 3 (Homo sapiens) (O95398 whole entry, looked up): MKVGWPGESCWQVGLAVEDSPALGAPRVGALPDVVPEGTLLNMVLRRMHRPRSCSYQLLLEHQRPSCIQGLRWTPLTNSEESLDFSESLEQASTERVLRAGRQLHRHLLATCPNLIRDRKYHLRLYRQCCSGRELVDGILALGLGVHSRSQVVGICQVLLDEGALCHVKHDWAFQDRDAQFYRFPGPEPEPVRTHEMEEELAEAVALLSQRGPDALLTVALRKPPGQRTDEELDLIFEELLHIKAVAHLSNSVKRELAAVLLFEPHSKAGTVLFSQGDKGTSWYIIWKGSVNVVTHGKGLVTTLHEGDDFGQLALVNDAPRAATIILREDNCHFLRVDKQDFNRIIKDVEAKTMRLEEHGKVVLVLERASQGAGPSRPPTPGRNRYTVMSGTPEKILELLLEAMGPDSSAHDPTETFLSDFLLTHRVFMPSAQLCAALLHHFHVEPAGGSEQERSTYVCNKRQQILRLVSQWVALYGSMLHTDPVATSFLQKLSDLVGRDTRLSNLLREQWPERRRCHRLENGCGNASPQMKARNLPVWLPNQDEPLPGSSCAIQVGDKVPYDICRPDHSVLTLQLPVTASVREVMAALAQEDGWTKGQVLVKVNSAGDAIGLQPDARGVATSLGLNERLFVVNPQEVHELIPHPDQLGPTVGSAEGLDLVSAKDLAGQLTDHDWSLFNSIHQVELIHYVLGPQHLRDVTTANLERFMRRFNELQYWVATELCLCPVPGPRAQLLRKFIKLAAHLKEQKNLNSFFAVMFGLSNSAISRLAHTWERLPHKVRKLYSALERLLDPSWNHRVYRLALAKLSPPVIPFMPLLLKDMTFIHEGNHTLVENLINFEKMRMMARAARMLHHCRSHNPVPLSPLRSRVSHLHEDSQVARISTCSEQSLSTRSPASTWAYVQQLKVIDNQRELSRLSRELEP
Chain of Nicotinamide N-methyltransferase (Homo sapiens) (P40261 whole entry, looked up): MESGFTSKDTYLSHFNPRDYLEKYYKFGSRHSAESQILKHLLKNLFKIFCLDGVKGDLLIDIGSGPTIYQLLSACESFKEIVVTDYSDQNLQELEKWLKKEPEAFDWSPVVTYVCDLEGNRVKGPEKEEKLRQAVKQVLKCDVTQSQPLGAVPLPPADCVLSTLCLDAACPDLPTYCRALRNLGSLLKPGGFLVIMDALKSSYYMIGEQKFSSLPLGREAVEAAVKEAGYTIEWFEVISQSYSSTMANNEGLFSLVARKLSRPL

Question: What does the source list for `CN1C(=O)c2ccccc2NC(=O)[C@]12O[C@@H]2c1ccccc1`?
Answer: Potency [1]: inactive; Potency [2]: inactive; Potency [3]: inactive

Question: Which Potency [1] does the source give for `C[C@@]12C[C@@H](c3ccoc3)OC(=O)C1CC[C@]1(C)[C@H]2[C@H]2C=C[C@]1(O)C(=O)O2` (stereo partly drawn) here?
Answer: inactive

Question: And the Potency [2]?
Answer: inactive

Question: What about the Potency [3] of the same molecule?
Answer: inactive

Question: Which results are given for `COc1c(C(C)C)cc2c(c1O)[C@@]1(C(=O)O)CCCC(C)(C)C1CC2` (stereo partly drawn)?
Answer: Potency [1]: inactive; Potency [2]: inactive; Potency [3]: inactive

Question: For `COc1cc(C)[nH]c(=O)c1CNC(=O)c1c(C)n([C@H](C)C2CCOCC2)c2ccccc12`, which Potency [1] is on record?
Answer: inactive

Question: What about the Potency [2] of the same molecule?
Answer: inactive

Question: What about the Potency [3] of the same molecule?
Answer: inactive

Question: Which results are given for `CCc1[nH]c2ccc(OC)cc2c1CCN(C)C`?
Answer: Potency [1]: inactive; Potency [2]: inactive; Potency [3]: inactive

Question: Which results are given for `C/C=C(\C)C(=O)OC1CC2C(CC=C3CC(OC4CC(OC)C(OC5CC(OC)C(OC6OC(C)C(OC7OC(CO)C(O)C(O)C7O)C(OC)C6O)C(C)O5)C(C)O4)CCC32C)C2(O)CCC(C(C)=O)C12C` (stereo not drawn)?
Answer: activity change, negative = cell killing [1]: -1.79% [at 9.23 µM] (inactive); Potency [2]: inactive; Potency [3]: inactive

Question: For `C/C=C(\C)C(=O)OC1CC2C(C)(C)OC(=O)CC(OC(C)=O)C2(C)C2CC(OC(=O)C(C)C)C3(C)C(c4ccoc4)CC4OC43C12C` (stereo not drawn), which Potency [1] is on record?
Answer: inactive

Question: What about the Potency [2] of the same molecule?
Answer: inactive

Question: What about the Potency [3] of the same molecule?
Answer: inactive

Question: For `CN1C(=O)c2ccccc2NC(=O)C1Cc1ccccc1` (stereo not drawn), which Potency [1] is on record?
Answer: inactive

Question: And the Potency [2]?
Answer: inactive

Question: What about the Potency [3] of the same molecule?
Answer: inactive

Question: Which results are given for `CCC(C)(OC(C)=O)C(=O)O[C@H]1[C@H](OC(C)=O)C[C@@H]2[C@@](C)([C@@H]3C[C@H]4C=CO[C@H]4O3)[C@H](C)C[C@H](OC(C)=O)[C@@]2(COC(C)=O)[C@@]12CO2` (stereo partly drawn)?
Answer: Potency [1]: inactive; Potency [2]: inactive; Potency [3]: inactive

Question: Which Potency [1] does the source give for `COC1CC(OC2CCC3(C=O)C(CCC4C3CCC3(C)C(C5=CC(=O)OC5)CCC43O)C2)OC(C)C1OC1OC(CO)C(O)C(O)C1O` (stereo not drawn) here?
Answer: 153 nM (active)

Question: And the Potency [2]?
Answer: inactive

Question: What about the Potency [3] of the same molecule?
Answer: inactive

Question: With `CC(=O)OC1CC(O)C(C)(C)C2CC(OC(C)=O)C3(C)C(CCC4(C)C(c5ccoc5)C(=O)C5OC543)C12C` (stereo not drawn) as the molecule, how does the Potency [1] read?
Answer: inactive

Question: What about the Potency [2] of the same molecule?
Answer: inactive

Question: And the Potency [3]?
Answer: inactive

Question: For `CCOc1ccccc1-n1c(C(C)N2CCN(C(=O)COc3ccc(Cl)cc3)CC2)nc2ccccc2c1=O` (stereo not drawn), which Potency [1] is on record?
Answer: 365 nM (active) and 372 nM (active)

Question: And the Potency [2]?
Answer: inactive

Question: What about the Potency [3] of the same molecule?
Answer: inactive

Question: With `CC(C)(C)c1cc(C(C)(C)C)c2c(c1)C(O)(C(F)(F)F)C(=O)O2` (stereo not drawn) as the molecule, how does the Potency [1] read?
Answer: inactive

Question: And the Potency [3]?
Answer: inactive

Question: With `C=CC(C)(O)CC/C=C(\C)C(=O)O[C@H]1[C@H](O)[C@@H](CO)O[C@@H](OC(=O)[C@]23CCC(C)(C)CC2C2=CCC4[C@@]5(C)CC[C@H](O[C@@H]6O[C@H](CO[C@@H]7OC[C@H](O)[C@H](O)[C@H]7O[C@@H]7OC[C@@H](O)[C@H](O)[C@H]7O)[C@@H](O)[C@H](O)[C@H]6O)C(C)(C)C5CC[C@@]4(C)[C@]2(C)CC3)[C@@H]1OC1OC(C)C(O[C@@H]2OC[C@@H](O)[C@H](O[C@@H]3OC[C@@H](O)[C@H](O)[C@H]3O)[C@H]2O)C(O)C1O` (stereo partly drawn) as the molecule, how does the activity change, negative = cell killing [1] read?
Answer: -28.4% [at 9.23 µM] (inactive)

Question: What about the outcome [2] of the same molecule?
Answer: inactive [at 9.52 µM]

Question: What about the activity change, negative = inhibition [3] of the same molecule?
Answer: 0.212% [at 9.73 µM] (inactive)

Question: For `CC(C)=C1CC[C@]23CO[C@H](C2)[C@@](O)(C(=O)O)CCC13` (stereo partly drawn), which Potency [1] is on record?
Answer: inactive

Question: What about the Potency [2] of the same molecule?
Answer: inactive

Question: And the Potency [3]?
Answer: inactive

Question: What does the source list for `CN1[C@@H]2CC[C@H]1CC(OC(=O)C1C=Nc3ccccc31)C2` (stereo partly drawn)?
Answer: Potency [1]: inactive; Potency [2]: inactive; Potency [3]: inactive

Question: With `c1ccc2cc(CC3=NCCN3)ccc2c1` as the molecule, how does the activity [4] read?
Answer: 5%

Question: And the activity change, negative = inhibition [5]?
Answer: 3.5%

Question: What about the activity [6] of the same molecule?
Answer: 0.294%

Question: And the activity [7]?
Answer: 4.14%

Question: And the Potency [2]?
Answer: inactive

Question: And the Potency [3]?
Answer: inactive

Question: With `NCC(O)c1cc(O)c(O)cc1F` (stereo not drawn) as the molecule, how does the activity [4] read?
Answer: 129%

Question: What about the activity change, negative = inhibition [5] of the same molecule?
Answer: 4.77%

Question: What about the activity [6] of the same molecule?
Answer: -1.34%

Question: What about the activity [7] of the same molecule?
Answer: 31.6%

Question: And the Potency [8]?
Answer: inactive

Question: What about the Potency [2] of the same molecule?
Answer: inactive

Question: And the Potency [3]?
Answer: inactive

Question: Which outcome [9] does the source give for `O=c1[nH]cc(N(CCCl)CCCl)c(=O)[nH]1` here?
Answer: inactive

Question: What about the Potency [10] of the same molecule?
Answer: inactive

Question: And the Potency [11]?
Answer: inactive

Question: And the Potency [12]?
Answer: inactive

Question: And the Potency [2]?
Answer: inactive

Question: And the Potency [3]?
Answer: inactive

Question: Which Potency [10] does the source give for `O=[N+]([O-])c1cc(O)c(O)c([N+](=O)[O-])c1` here?
Answer: inactive

Question: What about the Potency [11] of the same molecule?
Answer: inactive

Question: And the Potency [8]?
Answer: inactive

Question: What about the Potency [2] of the same molecule?
Answer: inactive

Question: And the Potency [3]?
Answer: inactive

Question: Which activity, negative = inhibition [9] does the source give for `O=C1OC2(c3cc(Br)c(O)cc3Oc3c2cc(Br)c(O)[c]3[Hg])c2ccccc21` (stereo not drawn) here?
Answer: 245% [at 22 µM] (inactive)

Question: And the Potency [10]?
Answer: 4.75 µM (active)

Question: What about the Potency [11] of the same molecule?
Answer: 1.34 µM (active)

Question: What about the Potency [2] of the same molecule?
Answer: inactive

Question: What does the source list for `CCCN1CCc2cc(O)cc3c2[C@H]1Cc1ccc(O)c(O)c1-3`?
Answer: activity [4]: 2.74%; activity change, negative = inhibition [5]: -2.35%; activity [6]: -21.6%; activity [7]: 0.0057%; Potency [8]: inactive; Potency [3]: inactive

Question: Which results are given for `CCN1C[C@]2(COC(=O)c3ccccc3N3C(=O)C[C@H](C)C3=O)CC[C@H](OC)[C@@]34[C@@H]5C[C@H]6[C@H](OC)[C@@H]5[C@](O)(C[C@@H]6OC)[C@](O)([C@@H](OC)[C@H]23)[C@@H]14`?
Answer: Potency [1]: inactive; Potency [3]: inactive
